According to ChEMBL document CHEMBL1961873, “Compounds: GSK PKIS; Assays: Nanosyn kinase panel” (2012):

What was measured:
[1] = target: Tyrosine-protein kinase receptor UFO (Homo sapiens) (UniProt P30530); details: at 1 µM
[2] = target: Tyrosine-protein kinase Blk (Homo sapiens) (UniProt P51451); details: at 0.1 µM
[3] = target: Tyrosine-protein kinase Blk (Homo sapiens) (UniProt P51451); details: at 1 µM
[4] = target: T1, Cytoplasmic tyrosine-protein kinase BMX (Homo sapiens) (UniProt P51813); details: at 0.1 µM
T1 sequence (whole entry): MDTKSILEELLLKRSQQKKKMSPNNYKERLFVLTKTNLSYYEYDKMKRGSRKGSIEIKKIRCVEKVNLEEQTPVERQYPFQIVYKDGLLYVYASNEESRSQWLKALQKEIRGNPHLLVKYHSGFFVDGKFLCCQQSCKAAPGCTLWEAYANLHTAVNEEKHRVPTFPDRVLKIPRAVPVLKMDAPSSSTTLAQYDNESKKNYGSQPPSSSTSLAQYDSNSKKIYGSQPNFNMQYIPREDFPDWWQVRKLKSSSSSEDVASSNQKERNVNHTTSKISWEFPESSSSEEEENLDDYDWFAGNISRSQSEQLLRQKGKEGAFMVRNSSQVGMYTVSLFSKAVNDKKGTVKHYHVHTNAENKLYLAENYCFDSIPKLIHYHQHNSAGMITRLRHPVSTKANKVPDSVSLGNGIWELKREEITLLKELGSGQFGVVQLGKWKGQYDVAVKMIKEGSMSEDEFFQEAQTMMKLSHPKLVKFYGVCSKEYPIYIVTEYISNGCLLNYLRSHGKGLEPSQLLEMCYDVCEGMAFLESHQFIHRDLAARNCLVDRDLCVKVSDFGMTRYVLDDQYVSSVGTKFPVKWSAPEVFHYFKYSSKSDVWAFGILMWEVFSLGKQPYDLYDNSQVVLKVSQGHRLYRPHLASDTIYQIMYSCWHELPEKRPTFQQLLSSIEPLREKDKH

[5] = target: T1, Cytoplasmic tyrosine-protein kinase BMX (Homo sapiens); details: at 1 µM
[6] = target: Protein-tyrosine kinase 6 (Homo sapiens) (UniProt Q13882); details: at 0.1 µM
[7] = target: Protein-tyrosine kinase 6 (Homo sapiens) (UniProt Q13882); details: at 1 µM
[8] = target: Tyrosine-protein kinase BTK (Homo sapiens) (UniProt Q06187); details: at 0.1 µM
Tyrosine-protein kinase BTK (Homo sapiens), sequence (Q06187 whole entry): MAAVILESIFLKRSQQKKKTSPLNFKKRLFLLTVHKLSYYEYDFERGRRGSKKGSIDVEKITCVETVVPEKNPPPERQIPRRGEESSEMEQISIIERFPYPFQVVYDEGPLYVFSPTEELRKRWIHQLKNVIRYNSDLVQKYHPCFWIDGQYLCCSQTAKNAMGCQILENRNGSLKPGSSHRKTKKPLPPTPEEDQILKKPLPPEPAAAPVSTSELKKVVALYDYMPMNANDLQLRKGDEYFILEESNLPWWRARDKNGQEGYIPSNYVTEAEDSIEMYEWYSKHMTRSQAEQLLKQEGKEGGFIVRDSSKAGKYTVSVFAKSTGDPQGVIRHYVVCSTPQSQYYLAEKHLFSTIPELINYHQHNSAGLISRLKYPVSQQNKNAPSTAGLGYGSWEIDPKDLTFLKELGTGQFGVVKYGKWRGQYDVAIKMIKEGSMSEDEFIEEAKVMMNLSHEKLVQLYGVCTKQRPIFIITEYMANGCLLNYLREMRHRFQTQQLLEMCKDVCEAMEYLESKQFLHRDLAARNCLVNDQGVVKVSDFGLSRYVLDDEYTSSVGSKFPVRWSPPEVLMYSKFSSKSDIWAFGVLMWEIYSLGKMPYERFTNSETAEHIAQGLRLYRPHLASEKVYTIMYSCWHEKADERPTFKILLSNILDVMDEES

[9] = target: Tyrosine-protein kinase BTK (Homo sapiens) (UniProt Q06187); details: at 1 µM
[10] = target: Tyrosine-protein kinase CSK (Homo sapiens) (UniProt P41240); details: at 0.1 µM
[11] = target: Tyrosine-protein kinase CSK (Homo sapiens) (UniProt P41240); details: at 1 µM
[12] = target: T2, Discoidin domain-containing receptor 2 (Homo sapiens) (UniProt Q16832); details: at 0.1 µM
T2 sequence (whole entry): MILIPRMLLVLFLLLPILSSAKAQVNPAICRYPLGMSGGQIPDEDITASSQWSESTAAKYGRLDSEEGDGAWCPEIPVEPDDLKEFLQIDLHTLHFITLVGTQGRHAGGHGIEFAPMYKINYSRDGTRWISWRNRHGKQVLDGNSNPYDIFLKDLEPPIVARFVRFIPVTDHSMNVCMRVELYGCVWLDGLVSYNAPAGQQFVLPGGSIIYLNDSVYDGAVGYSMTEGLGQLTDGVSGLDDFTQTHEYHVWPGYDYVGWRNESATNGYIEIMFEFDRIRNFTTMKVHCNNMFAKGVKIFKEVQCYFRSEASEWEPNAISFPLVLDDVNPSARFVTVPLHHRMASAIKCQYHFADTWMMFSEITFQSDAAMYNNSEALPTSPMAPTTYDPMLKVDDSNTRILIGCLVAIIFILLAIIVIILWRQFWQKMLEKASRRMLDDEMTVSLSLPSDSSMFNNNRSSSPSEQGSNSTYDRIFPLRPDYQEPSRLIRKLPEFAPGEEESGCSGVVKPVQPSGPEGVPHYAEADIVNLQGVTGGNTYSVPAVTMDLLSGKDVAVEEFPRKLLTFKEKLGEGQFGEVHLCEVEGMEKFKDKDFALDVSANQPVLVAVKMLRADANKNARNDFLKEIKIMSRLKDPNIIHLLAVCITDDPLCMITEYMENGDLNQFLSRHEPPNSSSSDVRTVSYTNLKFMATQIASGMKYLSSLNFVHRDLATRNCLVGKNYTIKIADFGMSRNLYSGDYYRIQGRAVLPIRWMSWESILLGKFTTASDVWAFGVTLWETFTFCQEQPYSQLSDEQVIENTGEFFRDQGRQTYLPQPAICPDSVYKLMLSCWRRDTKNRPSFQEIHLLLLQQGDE

[13] = target: T2, Discoidin domain-containing receptor 2 (Homo sapiens); details: at 1 µM
[14] = target: Epidermal growth factor receptor (Homo sapiens) (UniProt P00533); details: at 0.1 µM
[15] = target: Epidermal growth factor receptor (Homo sapiens) (UniProt P00533); details: at 1 µM
[16] = system: Epidermal growth factor receptor (Homo sapiens), P00533 [L858R]; details: at 0.1 µM
Epidermal growth factor receptor (Homo sapiens), P00533 [L858R], sequence (P00533 whole entry L858R): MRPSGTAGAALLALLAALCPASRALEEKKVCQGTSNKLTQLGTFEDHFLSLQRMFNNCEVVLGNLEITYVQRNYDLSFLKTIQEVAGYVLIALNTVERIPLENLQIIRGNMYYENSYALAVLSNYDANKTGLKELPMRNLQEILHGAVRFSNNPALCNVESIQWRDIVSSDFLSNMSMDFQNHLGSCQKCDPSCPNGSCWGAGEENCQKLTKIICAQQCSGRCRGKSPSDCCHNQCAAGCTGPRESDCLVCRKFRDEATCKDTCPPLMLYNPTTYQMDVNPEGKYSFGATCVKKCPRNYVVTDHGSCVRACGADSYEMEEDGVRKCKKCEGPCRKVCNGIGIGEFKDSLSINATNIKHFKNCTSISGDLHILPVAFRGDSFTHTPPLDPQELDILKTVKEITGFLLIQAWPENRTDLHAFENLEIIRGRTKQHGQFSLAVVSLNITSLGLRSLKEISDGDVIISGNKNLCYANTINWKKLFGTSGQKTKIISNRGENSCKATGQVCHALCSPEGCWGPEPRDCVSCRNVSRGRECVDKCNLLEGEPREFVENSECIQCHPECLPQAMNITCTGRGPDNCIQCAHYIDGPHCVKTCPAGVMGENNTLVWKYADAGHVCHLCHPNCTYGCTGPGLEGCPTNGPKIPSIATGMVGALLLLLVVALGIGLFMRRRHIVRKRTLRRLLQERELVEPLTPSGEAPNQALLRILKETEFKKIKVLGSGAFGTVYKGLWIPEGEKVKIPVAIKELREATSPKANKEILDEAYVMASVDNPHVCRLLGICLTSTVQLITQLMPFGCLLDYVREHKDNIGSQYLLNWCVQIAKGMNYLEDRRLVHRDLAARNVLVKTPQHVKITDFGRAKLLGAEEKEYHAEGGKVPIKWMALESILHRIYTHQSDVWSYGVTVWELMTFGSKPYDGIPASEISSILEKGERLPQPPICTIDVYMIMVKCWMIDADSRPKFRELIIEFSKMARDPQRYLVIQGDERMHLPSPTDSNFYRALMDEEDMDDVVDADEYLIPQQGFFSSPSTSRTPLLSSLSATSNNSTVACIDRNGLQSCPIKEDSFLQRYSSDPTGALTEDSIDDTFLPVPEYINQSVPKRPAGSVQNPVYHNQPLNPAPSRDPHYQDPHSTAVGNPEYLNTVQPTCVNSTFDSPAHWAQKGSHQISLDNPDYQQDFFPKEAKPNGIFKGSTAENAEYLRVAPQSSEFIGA

[17] = system: Epidermal growth factor receptor (Homo sapiens), P00533 [L858R]; details: at 1 µM
[18] = system: Epidermal growth factor receptor (Homo sapiens), P00533 [L861Q]; details: at 0.1 µM
Epidermal growth factor receptor (Homo sapiens), P00533 [L861Q], sequence (P00533 whole entry L861Q): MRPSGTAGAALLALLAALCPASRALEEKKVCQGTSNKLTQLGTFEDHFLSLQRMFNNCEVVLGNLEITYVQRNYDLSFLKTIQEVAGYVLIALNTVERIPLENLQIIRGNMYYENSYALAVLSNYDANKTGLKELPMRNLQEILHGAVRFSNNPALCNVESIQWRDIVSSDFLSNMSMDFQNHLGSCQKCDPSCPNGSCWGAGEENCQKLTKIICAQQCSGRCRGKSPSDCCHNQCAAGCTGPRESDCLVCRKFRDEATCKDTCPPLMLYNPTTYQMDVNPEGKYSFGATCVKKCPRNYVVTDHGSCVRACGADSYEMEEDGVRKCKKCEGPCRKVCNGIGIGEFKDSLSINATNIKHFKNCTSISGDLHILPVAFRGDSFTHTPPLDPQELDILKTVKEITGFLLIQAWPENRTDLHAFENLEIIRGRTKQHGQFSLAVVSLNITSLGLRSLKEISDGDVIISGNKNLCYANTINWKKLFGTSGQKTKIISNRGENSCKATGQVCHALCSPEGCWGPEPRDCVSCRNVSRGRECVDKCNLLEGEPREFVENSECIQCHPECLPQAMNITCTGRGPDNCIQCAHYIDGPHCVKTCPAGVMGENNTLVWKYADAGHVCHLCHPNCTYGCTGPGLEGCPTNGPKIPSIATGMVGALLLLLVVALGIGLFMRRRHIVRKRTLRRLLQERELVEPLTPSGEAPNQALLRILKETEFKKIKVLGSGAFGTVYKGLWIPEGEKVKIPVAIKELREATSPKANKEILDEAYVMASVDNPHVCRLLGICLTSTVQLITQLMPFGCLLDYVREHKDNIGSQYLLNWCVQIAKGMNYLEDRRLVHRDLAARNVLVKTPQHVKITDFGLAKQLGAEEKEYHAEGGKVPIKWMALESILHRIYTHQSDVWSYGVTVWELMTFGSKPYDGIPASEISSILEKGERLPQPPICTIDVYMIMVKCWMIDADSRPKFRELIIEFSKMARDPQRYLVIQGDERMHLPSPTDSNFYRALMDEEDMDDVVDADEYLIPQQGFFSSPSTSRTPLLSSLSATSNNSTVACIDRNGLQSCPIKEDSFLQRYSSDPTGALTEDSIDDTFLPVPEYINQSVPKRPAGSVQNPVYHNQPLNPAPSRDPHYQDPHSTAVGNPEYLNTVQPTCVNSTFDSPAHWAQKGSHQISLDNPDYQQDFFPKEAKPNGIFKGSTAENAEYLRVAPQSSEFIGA

[19] = system: Epidermal growth factor receptor (Homo sapiens), P00533 [L861Q]; details: at 1 µM
[20] = system: Epidermal growth factor receptor (Homo sapiens), P00533 [T790M]; details: at 0.1 µM
Epidermal growth factor receptor (Homo sapiens), P00533 [T790M], sequence (P00533 whole entry T790M): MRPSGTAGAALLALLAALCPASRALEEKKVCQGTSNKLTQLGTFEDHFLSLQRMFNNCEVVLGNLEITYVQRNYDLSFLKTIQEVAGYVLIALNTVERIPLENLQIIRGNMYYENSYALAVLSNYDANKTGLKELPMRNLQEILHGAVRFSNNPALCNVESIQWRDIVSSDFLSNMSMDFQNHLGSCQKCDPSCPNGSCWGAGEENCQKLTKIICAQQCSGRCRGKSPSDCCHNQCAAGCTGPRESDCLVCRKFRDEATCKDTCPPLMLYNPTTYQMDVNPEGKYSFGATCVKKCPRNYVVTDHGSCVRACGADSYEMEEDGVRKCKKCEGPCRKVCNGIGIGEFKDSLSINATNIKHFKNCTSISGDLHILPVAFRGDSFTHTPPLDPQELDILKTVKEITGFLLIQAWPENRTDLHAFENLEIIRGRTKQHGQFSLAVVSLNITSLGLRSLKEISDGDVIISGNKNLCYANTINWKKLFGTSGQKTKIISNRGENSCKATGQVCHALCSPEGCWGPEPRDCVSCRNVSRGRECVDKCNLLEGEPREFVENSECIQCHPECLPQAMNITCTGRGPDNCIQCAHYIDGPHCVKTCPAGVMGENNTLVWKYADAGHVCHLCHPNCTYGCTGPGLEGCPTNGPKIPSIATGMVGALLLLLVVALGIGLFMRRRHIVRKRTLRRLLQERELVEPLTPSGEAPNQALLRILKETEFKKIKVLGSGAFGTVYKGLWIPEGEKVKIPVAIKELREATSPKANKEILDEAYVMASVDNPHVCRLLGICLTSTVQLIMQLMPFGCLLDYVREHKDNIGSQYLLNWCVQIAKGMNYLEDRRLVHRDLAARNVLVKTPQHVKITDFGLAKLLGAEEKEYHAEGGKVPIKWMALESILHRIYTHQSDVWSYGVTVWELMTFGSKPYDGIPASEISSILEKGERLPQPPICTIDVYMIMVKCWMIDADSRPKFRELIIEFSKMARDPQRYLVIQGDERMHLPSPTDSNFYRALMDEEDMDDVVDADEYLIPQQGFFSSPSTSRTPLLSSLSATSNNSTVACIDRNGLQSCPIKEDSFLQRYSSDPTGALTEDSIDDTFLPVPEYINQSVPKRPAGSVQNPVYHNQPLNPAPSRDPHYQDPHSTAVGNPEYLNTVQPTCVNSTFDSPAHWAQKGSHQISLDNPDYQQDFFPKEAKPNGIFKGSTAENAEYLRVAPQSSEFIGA

Tyrosine-protein kinase Blk (Homo sapiens), sequence (P51451 2-505 limits assumed): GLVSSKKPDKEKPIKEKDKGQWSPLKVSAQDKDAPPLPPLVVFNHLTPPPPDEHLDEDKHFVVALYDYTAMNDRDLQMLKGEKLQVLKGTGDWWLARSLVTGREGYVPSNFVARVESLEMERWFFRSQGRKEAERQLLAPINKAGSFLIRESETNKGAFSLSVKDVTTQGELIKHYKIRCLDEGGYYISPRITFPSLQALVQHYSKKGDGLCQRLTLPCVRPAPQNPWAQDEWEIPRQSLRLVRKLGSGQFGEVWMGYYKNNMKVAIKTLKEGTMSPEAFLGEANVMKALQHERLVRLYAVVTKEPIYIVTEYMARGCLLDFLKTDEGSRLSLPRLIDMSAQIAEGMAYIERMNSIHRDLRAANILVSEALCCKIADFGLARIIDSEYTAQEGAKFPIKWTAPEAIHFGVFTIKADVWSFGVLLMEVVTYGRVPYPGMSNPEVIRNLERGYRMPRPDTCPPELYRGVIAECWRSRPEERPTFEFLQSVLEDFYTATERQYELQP

Row | Compound | inhibition [1] | inhibition [2] | inhibition [3] | inhibition [4] | inhibition [5] | inhibition [6] | inhibition [7] | inhibition [8] | inhibition [9] | inhibition [10] | inhibition [11] | inhibition [12] | inhibition [13] | inhibition [14] | inhibition [15] | inhibition [16] | inhibition [17] | inhibition [18] | inhibition [19] | inhibition [20]
1 | COc1cc(C=NNc2ncnc3c2cnn3-c2ccccc2)ccc1O | 10.6% | 10.3% | 65.5% | 3.92% | 21.9% | 2.93% | 14.2% | 1.25% | 2.34% | 4.22% | 5.56% | 5.59% | 13.6% | 6.29% | 36.2% | 27.3% | 79.6% | 6.66% | 38.2% | 0.71%
2 | NC(=O)c1ccc(-c2nc(-c3ccccn3)c(-c3ccc4c(c3)OCO4)[nH]2)cc1 | -1.2% | 1.51% | 3.67% | 6% | 2.22% | 1.72% | 1.4% | -0.29% | 0.83% | 5.75% | 6.81% | 2.6% | 4.42% | 2.11% | 4.7% | 4.74% | 3.79% | 2.1% | 2.01% | -0.51%
3 | CCn1c(-c2nonc2N)nc2cncc(C(=O)N3CC[C@H](N)C3)c21 | -4.01% | 2.69% | 3.09% | 2.23% | 0.56% | 4.5% | 8.63% | -0.23% | -1.15% | 5.91% | 5.06% | 1.43% | 1.61% | 0.8% | 2.64% | 3.22% | 5.35% | 3.58% | 4.5% | 2.65%
4 | CCn1c(-c2nonc2N)nc2cnc(Oc3cccc(NC(=O)c4ccc(OCCN5CCOCC5)cc4)c3)cc21 | -2.93% | 2.22% | 2.41% | 0.58% | 2.53% | 0.94% | 4.32% | -1.45% | -2.04% | 2.95% | 2.94% | 1.27% | -0.68% | 1.37% | 3% | 1.72% | 2.23% | 2.62% | 2.57% | 0.97%
5 | CS(=O)(=O)Nc1ccc(N/C=C2\C(=O)Nc3ccccc32)cc1 | 4.47% | 0.62% | 18.2% | -1.58% | 0.63% | -4.62% | -2.23% | -1.06% | -0.9% | -9.22% | -6.43% | 0.64% | 0.83% | 0.27% | 1.45% | -0.02% | -5.94% | 0.35% | -1.41% | -1.68%
6 | Nc1nc(-c2ccccn2)c(-c2ccc3ncccc3n2)s1 | -4.26% | 2.58% | 1.8% | -0.49% | 3.73% | 2.76% | 7.02% | 1.06% | 0.04% | 9.09% | 4.7% | 3.14% | -1.29% | 1.32% | 1.23% | 3.43% | 2.31% | 1.79% | 4.31% | 1.91%
7 | CS(=O)(=O)CCNCc1ccc(-c2ccc3ncnc(Nc4ccc(OCc5cccc(F)c5)c(C(F)(F)F)c4)c3c2)o1 | -5.02% | 2.7% | 3.9% | 3.53% | 3.77% | 4.08% | 5.42% | 0.73% | -0.77% | 2.85% | 2.03% | 1.18% | 0.88% | 12.8% | 65.9% | 6.6% | 46.2% | 20.6% | 40.8% | 2.44%
8 | CC(C)=Cc1cccc2c1/C(=N/Nc1ccc(S(N)(=O)=O)cc1)C(=O)N2 | 5.18% | 3.01% | 31.1% | -0.19% | 6.64% | 1.35% | -1.64% | 1.86% | 3.95% | 0.6% | 1.41% | 0.85% | 7.39% | 2.03% | 5.14% | 1.48% | 9.14% | 1.19% | 3.55% | 1.38%
9 | Cc1ccc(NC(=O)c2ccnc(N3CCCC3)c2)cc1-c1ccc(C(=O)NCC2CC2)cc1 | 1.21% | -1.39% | -0.22% | 2.83% | 4.79% | 4.19% | 3.04% | -3.6% | -2.42% | 2.53% | -0.29% | 3.77% | 22.6% | -4.33% | -3.35% | -1.08% | -0.58% | 2.11% | -3.41% | 1.68%
10 | NS(=O)(=O)c1ccc(N/N=C2\C(=O)Nc3ccc(C(=O)NCCc4c[nH]cn4)cc32)cc1 | 9.57% | 4.25% | 17.2% | -1.78% | 6.53% | 7.16% | 5.31% | 1.88% | 1.29% | 8.17% | 9.56% | 1.41% | 5.19% | 2% | 4.43% | 5.09% | 5.32% | 3.18% | 3.48% | 2.7%
11 | COc1ccc(-c2coc3ncnc(N)c23)cc1 | -2.11% | 1.6% | 5.06% | 7.73% | 6.07% | 3.81% | 11.8% | 0.04% | 2.7% | 2.45% | 0.88% | 2.79% | 2.69% | -0.38% | 2.37% | 1.46% | 1.48% | 1.51% | -0.75% | 1.2%
12 | COC(=O)Nc1nc2cc(Oc3ccc(NC(=O)Nc4cccc(C(=O)O)c4)cc3)ccc2[nH]1 | -0.32% | -1.59% | 0.01% | 0.22% | 0.47% | 0.95% | -0.37% | -1.95% | -2.57% | 2.42% | – | 8.64% | 48.8% | -1.69% | -2.11% | 2.63% | 2.26% | 2.15% | 0.36% | 1.78%
13 | COc1ccc(-c2nn3ncccc3c2-c2ccnc(Nc3ccc(Cl)c(C(F)(F)F)c3)n2)cc1 | -2.97% | 1.79% | 2.85% | 2.75% | 2.33% | 3.82% | 4.81% | 0.66% | 0.36% | -0.37% | 5.3% | 0.69% | 3.24% | 0.68% | 3.67% | 1.63% | 14.3% | 2% | 5.96% | 0.44%
